From PubChem BioAssay
The list is not random: actives were taken first. Their share in the collection is about 2.6%.
LGR2 antag – inhibitors of bursicon-induced LGR2 CRE-luciferase signal, primary screen, cell-based, HEK293, CRE-luciferase reporter, bursicon stimulation; Drosophila bursicon receptor LGR2 (rickets); bursicon-stimulated, 4 h; inhibition, % at 9.99 µM; 380,000 tested, 0.35% active; AID 720647, 2013;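 active = drop in luminescence signal, shown as inhibition above about 50% in the replicate tests, limit read from the data, passing the limit was not always enough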;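 note: agonist challenge used bursicon conditioned medium at about half maximal strength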
EBV LMP1 NFkB – EBV LMP1-driven NF-kappaB luciferase reporter inhibitors, primary screen, cell-based, luminescence, single point; AID 504558, 2011; inhibition, % at 12.5 µM; 350,000 tested, 0.69% active; LMP1-induced NF-kappaB luciferase reporter cells; in the data active = inhibition above about 41%;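 note: 0% = neutral control wells and 100% = reference inhibitor control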
HSP90 inh – HSP90 inhibitors, primary screen, cell lysate, luminescence | inhibition, % at 5.6 µM | Heat shock protein HSP 90 (rabbit reticulocyte lysate; luciferase refolding) | 290,000 tested, 0.91% active | Rabbit reticulocyte lysate, luciferase refolding luminescence, 3 h | AID 1789, 2009;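 active = inhibition above the screen-wide mean plus 3 SD, computed separately per campaign, cut at about 16% in these data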;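 note: 0% = DMSO wells and 100% = 60 µM geldanamycin wells; inhibitors lower the luminescence because luciferase stays unfolded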
aDG glyco up – activators of alpha-DG glycosylation, primary screen, uHTS, Pro5-aDG cells, AlphaScreen | 360,000 tested, 0.22% active | activation, % at 10 µM | AID 624168, 2012 | alpha-DG glycosylation AlphaScreen (IIH6); 0% Pro5, 100% B10-LARGE cell signal;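 active = activation of at least 8% versus controls, or a plate z-score of at least 8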;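 note: Pro5 are CHO cells carrying HIG-tagged alpha-DG that lacks glycosylation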
TROY signal inh – inhibitors of TROY-driven NF-kB signaling, primary screen, Q293 LMP1-TROYcd cells, NF-kB luciferase, uHTS. Q293 LMP1-TROYcd NF-kB luciferase reporter, 4 h. inhibition, % at 10 µM. 360,000 tested, 0.98% active. AID 1347056, 2019;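 active = compounds whose plate-normalised and pattern-corrected inhibition of the luciferase reporter signal at the single screening dose is 50% or more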
TWEAK Fn14 block – inhibitors of TWEAK-Fn14 signaling, primary screen, luciferase reporter cells, uHTS | 360,000 tested, 2% active | TWEAK-stimulated Fn14 reporter cells, luciferase luminescence, 8 h | inhibition, % at 10 µM; in the data active = inhibition above about 50%
Starred values were filed as active, the others as inactive; . = no result shown.

SMILES | LGR2 antag | EBV LMP1 NFkB | HSP90 inh | aDG glyco up | TROY signal inh | TWEAK Fn14 block
O=C(Nc1ccn(Cc2ccccc2F)n1)c1ccc(COc2ccc(Br)cc2)cc1 | 19 | 22 | 5 | 4 | 13 | 51*
CCn1c(=NC(=O)CCS(=O)(=O)c2ccccc2)sc2cccc(OC)c21 | 1 | 26 | -1 | 4 | 41 | 58*
O=C(NCC1CCCO1)c1cccc2c1C(=O)c1ccc(N3CCC(Cc4ccccc4)CC3)cc1S2(=O)=O (configuration not stated) | . | 19 | . | 0 | 56* | 90*
C[C@@H]1CN([C@@H](C)CO)C(=O)c2cc(NC(=O)CCC(F)(F)F)ccc2O[C@H]1CN(C)CC1CC1 | -8 | . | . | . | . | .
C[C@@H]1CN([C@H](C)CO)C(=O)CCCn2nncc2CO[C@H]1CN(C)S(=O)(=O)c1ccccc1C#N | 11 | . | . | . | . | .
Cc1ccc(-c2nnc(CSc3nc(C(C)C)nc4sc(C)c(C)c34)o2)cc1 | . | 6 | 0 | 0 | . | 83*
COc1ccc(-c2cc(=O)oc3cc(OC(=O)C4CCCCC4)ccc23)cc1 | 11 | 11 | 0 | 0 | 22 | 54*
COc1ccc(C(=O)Nc2ccc(-c3ccc(C)o3)cc2)cc1S(=O)(=O)N1CCOCC1 | . | 15 | -5 | 2 | 51* | 82*
CO[C@@H]1CN(C)C(=O)c2cc(NS(=O)(=O)c3cccc(Cl)c3)ccc2OC[C@@H](C)NC[C@H]1C | 3 | . | . | . | . | .
Cc1ccc(NC(=S)NC(=O)c2ccc(F)cc2)cc1S(=O)(=O)Nc1cccc(Cl)c1 | -18 | 14 | 5 | 0 | 50* | 68*
O=C(CN1C(=O)c2ccccc2S1(=O)=O)c1ccc(OC(F)F)cc1 | . | 82* | 0 | 0 | 82* | 98*
CCc1ccc(C(=O)COC(=O)c2cccc(N3C(=O)c4c(C)nc5ccccc5c4C3=O)c2)cc1 | . | 45* | -1 | 1 | -8 | 16
O=c1cc(Nc2ccc3c(c2)OCCO3)[nH]c(=O)n1Cc1ccc(F)cc1 | -1 | 9 | 3 | 0 | 51* | 69*
CC(=O)NC[C@H]1[C@H](c2ccc(-c3cccnc3)cc2)[C@H](CO)N1C(=O)C1CCC1 | -5 | . | . | . | . | .
CC(C)NC(=O)NC(=O)COC(=O)CCCSc1nc2ccccc2s1 | 12 | -38 | 6 | 0 | 8 | -3
CCCc1nnc(NC(=O)c2nc(S(=O)(=O)Cc3ccc(C)cc3)ncc2Cl)s1 | -15 | 22 | 5 | 0 | 62* | 95*
COC(=O)c1ccc(Cl)c(NC(=O)CN(c2ccccc2)S(=O)(=O)c2ccc(OC)cc2)c1 | 16 | 0 | 2 | 0 | 8 | 60*
O=C(c1cccnc1)N1CC2(C1)[C@@H](c1ccccc1)[C@H](CO)N2Cc1cccnc1 | -14 | . | . | . | . | .
CCN(CC)S(=O)(=O)c1cc(NC(=O)c2ccc3c(c2)NC(=O)C(C)S3)ccc1C (configuration not stated) | 8 | 7 | . | 0 | 67* | 89*
COC(=O)c1ccc(COC(=O)c2ccc(N(C)C)cc2)cc1 | -25 | -14 | -2 | 0 | -45 | -7
CN(C)c1ccc(N=Cc2ccco2)cc1 | . | 1 | -2 | 0 | 32 | 51*
COC(=O)c1ccccc1NC(=O)CSc1nnc(-c2ccc(C)cc2)o1 | . | . | 4 | . | . | .
Nc1ncc([N+](=O)[O-])c(Oc2ccccc2F)n1 | 1 | 12 | 2 | 0 | 16 | 26
CCOc1cc(C(=O)OC(C)C(=O)Nc2ncc(Cl)cc2Cl)ccc1OCC(=O)N1CCOCC1 (configuration not stated) | 14 | 61* | 5 | 0 | -3 | -15
COC(=O)C1=C(C)N(CCCC(=O)O)C(=O)NC1c1cccc(Cl)c1Cl (configuration not stated) | -36 | 51* | . | 0 | -9 | 8
SMILES | LGR2 antag | EBV LMP1 NFkB | HSP90 inh | aDG glyco up | TROY signal inh | TWEAK Fn14 block
COc1ccc(Nc2cc(C)c3cc([N+](=O)[O-])ccc3n2)cc1 | 1 | -7 | 1 | 0 | -13 | 51*
O=S(=O)(c1cccc(F)c1)N1CC[C@H]2[C@H](CO)Nc3ccc(-c4cccc(F)c4)cc3[C@H]21 | 19 | . | . | . | . | .
Cc1ccc(S(=O)(=O)Nc2ccc3c(c2)C(=O)N([C@@H](C)CO)C[C@@H](C)[C@H](CN(C)C(=O)Nc2ccc(C(F)(F)F)cc2)O3)cc1 | -13 | . | . | . | . | .
C[C@@H]1CCCCO[C@H](CN(C)Cc2ccc(C(=O)O)cc2)[C@H](C)CN([C@@H](C)CO)C(=O)c2cc(NC(=O)NC3CCCCC3)ccc2O1 | -4 | . | . | . | . | .
Cc1cc(C2=NNC(=NC3CC3)SC2)c(C)n1-c1ccccc1 | -4 | 74* | 13 | 0 | 47 | 96*
CCCNC(=O)[C@H]1[C@H](CO)[C@H]2Cn3c(ccc(C4=CCCC4)c3=O)[C@@H]1N2S(C)(=O)=O | -12 | . | . | . | . | .
O=C(Nc1cccc(-c2ccc(N3CCCCC3)nn2)c1)C(F)(F)F | 82* | 55* | 7 | 0 | 72* | 97*
N#CCC(=O)NNC(=S)Nc1ccccc1C(F)(F)F | 26 | 12 | 4 | 0 | 16 | 65*
c1ccc(Cn2ncc3c(N4CCN(C(c5ccccc5)c5ccccc5)CC4)ncnc32)cc1 | -12 | 6 | 2 | 0 | 21 | -16
O=C(C[C@H]1C=C[C@H](NC(=O)C2CCC2)[C@@H](CO)O1)Nc1nccs1 | -5 | . | . | . | . | .
Cc1ccc(NC(=O)NCC2CC2(Cl)Cl)cc1 (configuration not stated) | -68 | -21 | 2 | 0 | -68 | -23
CO[C@@H]1CN(C)C(=O)c2ccc(NC(=O)Nc3cccc(F)c3)cc2OC[C@@H](C)N(C(=O)Nc2c(C)noc2C)C[C@H]1C | -2 | . | . | . | . | .
CCN1CC(=O)N2[C@H](C1)[C@H](c1ccc(-c3ccccc3F)cc1)[C@@H]2CO | -9 | . | . | . | . | .
Cc1ccc(-c2nc3cc(NC(=O)C(C)C)ccc3o2)cc1 | . | -21 | 4 | 0 | 53* | 61*
CN(C)c1ccc2c(c1)[C@H]1C[C@H](CC(=O)NCc3ccc(Cl)cc3)O[C@@H](CO)[C@H]1O2 | -1 | . | . | . | . | .
